Experimental findings from PubChem BioAssay (EPA / NIEHS) are described below.

Each structure is given as a SMILES string. Inconclusive results are not listed. Active and inactive are the calls of the source. Rule for the calls, unless noted: active = hit-call score of the fitted dose curve at least 0.9, where 1 is the maximum; inactive = score below 0.9.

Read-out in experiment [1]: E-selectin (Homo sapiens) (UniProt P16581)
The experiment is described as follows: BSK_3C_Eselectin: BioMAP Diversity Plus: 3C Assay for Eselectin Biomarker Activity (AID 2283015).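 For outcome: cell surface E-selectin protein quantified by ELISA 24 h after dosing.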 The note with it: primary human endothelial cells (HUVEC); actives raise or lower the signal. The procedure, abridged:
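HUVEC, 3C stimulation; compound exposure 24 h; E-selectin by ELISA; gain- or loss-of-signal fitted bidirectionally vs DMSO baseline.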

Read-out in experiment [2]: Interleukin-1 alpha (IL1a), IL1A (gene 3552)
Kind of experiment: BSK_BE3C_IL1a: BioMAP Diversity Plus: BE3C Assay for Interleukin-1 alpha (IL1a) Biomarker Activity (AID 2283016). The note with it: primary human bronchial epithelial cells; actives raise or lower the signal. In a few lines: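 Signal from IL-1a ELISA, taken 24 h after chemical dosing of human bronchial epithelial cells, is compared with DMSO as baseline using bidirectional curve fitting.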

Read-out in experiment [3]: Monocyte Chemoattractant Protein-1 (MCP1), CCL2 (gene 6347)
The experiment is described as follows: BSK_3C_MCP1: BioMAP Diversity Plus: 3C Assay for Monocyte Chemoattractant Protein-1 (MCP1) Biomarker Activity (AID 2283017). To be noted: primary human endothelial cells (HUVEC); actives raise or lower the signal. The procedure, abridged:
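HUVEC, 3C system; 24 h chemical exposure; MCP-1 by ELISA; bidirectional curve fit vs DMSO baseline.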

Read-out in experiment [4]: Monocyte Chemoattractant Protein-1 (MCP1), CCL2 (gene 6347)
The experiment is described as follows: BSK_4H_MCP1: BioMAP Diversity Plus: 4H Assay for Monocyte Chemoattractant Protein-1 (MCP1) Biomarker Activity (AID 2283018). To be noted: primary human endothelial cells (HUVEC); actives raise or lower the signal. The procedure, abridged:
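Endothelial cells from umbilical vein were treated with test chemical, then after 24 h MCP-1 levels were quantified by ELISA; endpoint values came from bidirectional fitting with DMSO as baseline of activity.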

Read-out in experiment [5]: Human Leukocyte Antigen - DR isotype (HLADR), HLA-DRA (gene 3122)
The experiment is described as follows: BSK_3C_HLADR: BioMAP Diversity Plus: 3C Assay for Human Leukocyte Antigen - DR isotype (HLADR) Biomarker Activity (AID 2283019).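 Note: ELISA of cell-surface HLA-DR on HUVEC 24 h after dosing.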 To be noted: primary human endothelial cells (HUVEC); actives raise or lower the signal. In a few lines:
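HUVEC, 3C stimulation, 24 h post-dose; HLA-DR by ELISA; bidirectional curve fit vs DMSO baseline; gain or loss of signal scored.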

Read-out in experiment [6]: Interleukin-8 (IL8), CXCL8 (gene 3576)
Kind of experiment: BSK_3C_IL8: BioMAP Diversity Plus: 3C Assay for Interleukin-8 (IL8) Biomarker Activity (AID 2283020). The note with it: primary human endothelial cells (HUVEC); actives raise or lower the signal. The procedure, abridged: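 Endothelial primary cells of human umbilical vein origin are dosed with chemical; after 24 h the IL-8 biomarker is measured by ELISA, and concentration–response is fitted in both directions versus DMSO.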

Read-out in experiment [7]: Monokine induced gamma interferon (MIG), CXCL9 (gene 4283)
The experiment is described as follows: BSK_3C_MIG: BioMAP Diversity Plus: 3C Assay for Monokine induced gamma interferon (MIG) Biomarker Activity (AID 2283021). To be noted: primary human endothelial cells (HUVEC); actives raise or lower the signal. In a few lines:
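Endothelial primary cells (human umbilical vein) are dosed with test chemical in the 3C system. MIG levels are measured by ELISA at 24 h and fitted in both directions relative to DMSO.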

Experiment [8] is described as follows: BSK_3C_SRB: Viability Assessment in the BioMAP Diversity Plus: 3C Assay (AID 2283023).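 Note: fitted both ways against DMSO so a hit may be signal rise or drop.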 To be noted: primary human endothelial cells (HUVEC). The procedure, abridged: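 HUVEC, 24 h post-dose; 10% TCA fix, 0.1% SRB stain, A560 nm. Bidirectional curve fit vs DMSO negative control.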
Read-out in experiment [9]: Matrix Metallopeptidase 1 (MMP1), MMP1 (gene 4312)
The experiment is described as follows: BSK_BE3C_MMP1: BioMAP Diversity Plus: BE3C Assay for Matrix Metallopeptidase 1 (MMP1) Biomarker Activity (AID 2283024). The note with it: primary human bronchial epithelial cells; actives raise or lower the signal. The procedure, abridged:
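MMP1 signal, measured by ELISA after a 24 h chemical exposure of human primary bronchial epithelial cells, is analysed with bidirectional fitting using DMSO as negative control.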

A short description of experiment [10]: BSK_3C_Vis: BioMAP Diversity Plus: 3C Assay for Morphology Visualization (AID 2283025).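 Note: fitted both ways so gain or loss versus DMSO counts.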 The note with it: primary human endothelial cells (HUVEC). In a few lines:
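Morphology read by light microscopy serves as a background control for the multiplexed 3C assay in human umbilical vein endothelial cells, taken 24 h after dosing, with DMSO as the negative control and bidirectional curve fitting.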

Read-out in experiment [11]: Pselectin, SELP (gene 6403)
Kind of experiment: BSK_4H_Pselectin: BioMAP Diversity Plus: 4H Assay for Pselectin Biomarker Activity (AID 2283026). To be noted: primary human endothelial cells (HUVEC); actives raise or lower the signal. In a few lines:
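Endothelial primary cells (human umbilical vein) are dosed, incubated 24 h, and assayed for surface P-selectin by ELISA; responses in either direction are fitted relative to the DMSO negative control.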

The nature of experiment [12]: BSK_4H_SRB: Viability Assessment in the BioMAP Diversity Plus: 4H Assay (AID 2283027).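 Note: cells exposed to compound for 24 h before staining.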 To be noted: primary human endothelial cells (HUVEC). The procedure, abridged: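 Cytotoxicity read-out in primary human endothelial cells: after 24 h compound exposure, cells were TCA-fixed (10%), stained with 0.1% SRB and absorbance taken at 560 nm. Values fitted in both directions relative to DMSO.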

The nature of experiment [13]: BSK_BE3C_SRB: Viability Assessment in the BioMAP Diversity Plus: BE3C Assay (AID 2283028).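 For AC50: fitted both ways so AC50 may mark signal gain or loss versus DMSO.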 The note with it: primary human bronchial epithelial cells. In a few lines: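 Primary human bronchial epithelium; chemical dosing, 24 h; 10% TCA fix, 0.1% SRB stain, A560; bidirectional fit vs DMSO baseline.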
Read-out in experiment [14]: Thrombomodulin, THBD (gene 7056)
Kind of experiment: BSK_3C_Thrombomodulin: BioMAP Diversity Plus: 3C Assay for Thrombomodulin Biomarker Activity (AID 2283029). To be noted: primary human endothelial cells (HUVEC); actives raise or lower the signal. The procedure, abridged: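 Endothelial cells from umbilical vein are dosed with test chemical and incubated 24 h. Thrombomodulin is then quantified by ELISA, with DMSO serving as negative control and activity baseline.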

Read-out in experiment [15]: Urokinase-type plasminogen activator receptor (uPAR), PLAUR (gene 5329)
The experiment is described as follows: BSK_4H_uPAR: BioMAP Diversity Plus: 4H Assay for Urokinase-type plasminogen activator receptor (uPAR) Biomarker Activity (AID 2283030). To be noted: primary human endothelial cells (HUVEC); actives raise or lower the signal. In a few lines: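 HUVEC, 24 h post-dose; uPAR by ELISA; bidirectional fit vs DMSO baseline.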

Read-out in experiment [16]: Vascular endothelial growth factor receptor 2 (Homo sapiens) (UniProt P35968)
The experiment is described as follows: BSK_4H_VEGFRII: BioMAP Diversity Plus: 4H Assay for Vascular endothelial growth factor receptor 2 (VEGFR2) Biomarker Activity (AID 2283031). To be noted: primary human endothelial cells (HUVEC); actives raise or lower the signal. In a few lines: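 HUVEC (human primary), 4H system; 24 h post-dose; VEGFRII by ELISA; bidirectional curve fit vs DMSO baseline; gain or loss of signal scored.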

The target of experiment [17] is human Thyroid Receptor alpha (THRa1), THRA (gene 7067) (UniProt P10827). Kind of experiment: ATG_THRa1_TRANS: Attagene TRANS-FACTORIAL HepG2 Assay for human Thyroid Receptor alpha (THRa1) (AID 2283014; active = hit-call score of the fitted dose curve at least 0.9, where 1 is the maximum). In a few lines: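 Transient HepG2 transfection, NR-Gal4 chimera driving GAL4-UAS reporters; 24 h compound exposure; total RNA, oligo(dT) RT, PCR, fluorescent primer extension, capillary electrophoresis. Upward direction vs DMSO control.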
Chain of human Thyroid Receptor alpha (THRa1), THRA (gene 7067) (P10827 whole entry, looked up, the tested form may be a part): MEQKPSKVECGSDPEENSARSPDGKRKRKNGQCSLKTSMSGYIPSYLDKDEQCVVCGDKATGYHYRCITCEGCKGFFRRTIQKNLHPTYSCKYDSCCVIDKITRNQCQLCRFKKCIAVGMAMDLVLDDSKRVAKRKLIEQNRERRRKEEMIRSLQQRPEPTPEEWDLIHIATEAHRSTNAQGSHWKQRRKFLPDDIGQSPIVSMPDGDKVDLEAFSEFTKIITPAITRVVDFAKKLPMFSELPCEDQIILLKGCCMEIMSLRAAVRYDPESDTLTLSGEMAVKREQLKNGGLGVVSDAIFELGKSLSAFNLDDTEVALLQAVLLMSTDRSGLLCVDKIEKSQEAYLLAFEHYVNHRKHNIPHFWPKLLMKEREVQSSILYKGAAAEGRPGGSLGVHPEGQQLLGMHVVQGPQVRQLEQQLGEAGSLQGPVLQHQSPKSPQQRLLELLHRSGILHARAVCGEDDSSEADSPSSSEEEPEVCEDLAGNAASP

For experiment [18], the target named is human Retinoid X Receptor beta (RXRb), RXRB (gene 6257) (UniProt P28702). The experiment is described as follows: ATG_RXRb_TRANS: Attagene TRANS-FACTORIAL HepG2 Assay for human Retinoid X Receptor beta (RXRb) (AID 2283013; active = hit-call score of the fitted dose curve at least 0.9, where 1 is the maximum). In a few lines:
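Chimeric receptor-Gal4 activity was assessed in transiently transfected human HepG2 cells after 24 h exposure. Transcripts from GAL4-UAS reporters were quantified by fluorescent RT-PCR and capillary electrophoresis, with DMSO as negative control and baseline.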

Experiment [19] has as its target human Vitamin D Receptor (VDR), VDR (gene 7421) (UniProt P11473). Kind of experiment: ATG_VDR_TRANS: Attagene TRANS-FACTORIAL HepG2 Assay for human Vitamin D Receptor (VDR) (AID 2283022; active = hit-call score of the fitted dose curve at least 0.9, where 1 is the maximum). In a few lines: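 RT-PCR/capillary electrophoresis read-out of reporter mRNA induction in transiently transfected HepG2; 24 h dosing; chimeric NR-Gal4 (TRANS format); gain-of-signal fit against DMSO baseline.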

Chain of human Retinoid X Receptor beta (RXRb), RXRB (gene 6257) (P28702 whole entry, looked up, the tested form may be a part): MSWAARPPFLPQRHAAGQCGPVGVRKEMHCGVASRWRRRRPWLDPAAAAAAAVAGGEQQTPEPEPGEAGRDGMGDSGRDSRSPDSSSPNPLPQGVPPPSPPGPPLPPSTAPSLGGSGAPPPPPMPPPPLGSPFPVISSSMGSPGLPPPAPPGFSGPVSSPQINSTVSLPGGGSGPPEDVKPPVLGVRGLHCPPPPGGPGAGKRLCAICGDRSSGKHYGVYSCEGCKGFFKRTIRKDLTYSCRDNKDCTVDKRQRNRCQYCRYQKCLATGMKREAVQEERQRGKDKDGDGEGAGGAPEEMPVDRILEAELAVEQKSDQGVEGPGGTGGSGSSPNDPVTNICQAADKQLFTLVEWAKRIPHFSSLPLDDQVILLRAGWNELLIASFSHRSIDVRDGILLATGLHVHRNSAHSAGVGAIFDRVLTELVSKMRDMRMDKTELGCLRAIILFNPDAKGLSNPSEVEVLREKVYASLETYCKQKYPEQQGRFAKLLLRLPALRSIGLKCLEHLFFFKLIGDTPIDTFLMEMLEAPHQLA
Chain of human Vitamin D Receptor (VDR), VDR (gene 7421) (P11473 whole entry, looked up, the tested form may be a part): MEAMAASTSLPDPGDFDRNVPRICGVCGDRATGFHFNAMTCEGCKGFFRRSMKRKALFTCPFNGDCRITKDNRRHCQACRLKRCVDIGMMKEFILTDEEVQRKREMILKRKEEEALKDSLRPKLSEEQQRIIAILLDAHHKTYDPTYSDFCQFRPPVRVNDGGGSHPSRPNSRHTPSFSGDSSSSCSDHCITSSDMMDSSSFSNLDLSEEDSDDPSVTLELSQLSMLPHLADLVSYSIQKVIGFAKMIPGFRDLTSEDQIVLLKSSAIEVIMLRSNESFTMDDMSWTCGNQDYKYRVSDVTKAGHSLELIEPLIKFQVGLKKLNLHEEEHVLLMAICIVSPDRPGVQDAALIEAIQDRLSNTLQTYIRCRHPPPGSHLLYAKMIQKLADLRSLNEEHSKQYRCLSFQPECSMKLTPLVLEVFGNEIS
Chain of E-selectin (Homo sapiens) (P16581 whole entry, looked up): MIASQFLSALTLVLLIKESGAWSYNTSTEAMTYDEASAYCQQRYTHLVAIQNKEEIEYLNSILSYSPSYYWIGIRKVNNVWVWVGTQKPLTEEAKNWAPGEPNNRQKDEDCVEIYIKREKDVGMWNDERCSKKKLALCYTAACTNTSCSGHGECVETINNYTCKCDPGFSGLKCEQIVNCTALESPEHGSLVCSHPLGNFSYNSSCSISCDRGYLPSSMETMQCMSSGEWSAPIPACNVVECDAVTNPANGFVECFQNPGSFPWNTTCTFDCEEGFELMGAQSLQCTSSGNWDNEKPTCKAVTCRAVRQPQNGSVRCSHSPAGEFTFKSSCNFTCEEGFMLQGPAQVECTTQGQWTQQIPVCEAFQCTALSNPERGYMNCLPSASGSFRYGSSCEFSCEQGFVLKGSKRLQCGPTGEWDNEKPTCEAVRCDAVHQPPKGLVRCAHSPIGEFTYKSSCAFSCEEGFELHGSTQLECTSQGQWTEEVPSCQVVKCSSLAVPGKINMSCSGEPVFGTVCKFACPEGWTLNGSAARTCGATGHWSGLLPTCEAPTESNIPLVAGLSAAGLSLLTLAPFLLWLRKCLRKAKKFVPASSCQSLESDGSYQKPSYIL

With `OCC(O)CO`, the outcome in experiment [1], in [2], in [3], in experiment [4], in [5] and in experiment [6] was inactive. For the same compound, the outcome in [7], in [8], in experiment [9], in experiment [10], in [11] and in experiment [12] was inactive. The outcome in experiment [13], in experiment [14], in [15] and in experiment [16] was inactive.

As for `O=C(Oc1ccccc1)c1cccc(C(=O)Oc2ccccc2)c1`, the outcome in experiment [17], in experiment [1], in [2], in [3], in experiment [4] and in experiment [6] was inactive. Further, the outcome in experiment [7], in experiment [8], in [9], in experiment [10], in experiment [11] and in experiment [12] was inactive. Moreover, the outcome in [13], in [14], in [15] and in experiment [16] was inactive.

With `O=Cc1ccccc1C=O`, the compound was classed as inactive in [18], in experiment [1], in experiment [2], in [3], in experiment [4] and in [6]. Moreover, the result in experiment [7], in experiment [8], in experiment [9], in [10], in experiment [11] and in experiment [12] was inactive. In addition, the result in experiment [13], in experiment [14], in experiment [15] and in experiment [16] was inactive.

As usually defined, the AC50 is the midpoint of the concentration-response curve, whichever way the signal moves. Regarding `O=C(N[C@@H](c1ccccc1)[C@@H]1CCCCN1)c1cccc(C(F)(F)F)c1Cl`, the result in experiment [1], in experiment [4], in experiment [7], in experiment [19], in experiment [12] and in [14] was inactive. The outcome in experiment [15] and in experiment [16] was inactive. For the same compound, the AC50 in [2] was 36 µM (active); in experiment [3] it was 20 µM (active); in experiment [6] it was 12.7 µM (active); in [8] it was 20 µM (active); in [9] it was 31.8 µM (active); in experiment [10], 13.7 µM (active). For the same compound, the AC50 in experiment [11] is 20 µM (active); in experiment [13], 34.3 µM (active).

With `Oc1ccc(O)cc1`, the half-maximal activity concentration (AC50) is 13.8 µM (active) in [1], 2.96 µM (active) in experiment [9] and 20 µM (active) in [11]. Besides, the outcome in experiment [2], in experiment [3], in experiment [4], in experiment [6], in experiment [7] and in experiment [19] was inactive. In addition, the outcome in experiment [8], in experiment [10], in experiment [12], in experiment [13], in experiment [14] and in experiment [15] was inactive. Besides, the result in [16] was inactive.

Turning to `O=C(O)c1[nH]n(-c2ccc(S(=O)(=O)O)cc2)c(=O)c1N=Nc1ccc(S(=O)(=O)O)cc1`, the outcome in [1], in experiment [2], in [3], in [4], in [6] and in [7] was inactive. In addition, the call in experiment [19], in experiment [8], in [9], in experiment [10], in experiment [11] and in experiment [12] was inactive. For the same compound, the result in experiment [13], in [14], in experiment [15] and in experiment [16] was inactive.

As to `NC1CCCCC1`, the outcome in experiment [18], in [17], in [1], in experiment [2], in experiment [3] and in experiment [4] was inactive. Also, the result in [6], in experiment [7], in [19], in [8], in [9] and in experiment [10] was inactive. The outcome in experiment [11], in [12], in experiment [13], in experiment [14], in experiment [15] and in experiment [16] was inactive.

Consider `N[C@@H](Cc1c[nH]c2ccccc12)C(=O)O`, for which the compound was classed as inactive in experiment [18], in experiment [17], in experiment [1], in experiment [2], in [3] and in experiment [4]. The outcome in experiment [6], in experiment [7], in [8], in [9], in experiment [10] and in [11] was inactive. The result in experiment [12], in [13], in [14], in experiment [15] and in experiment [16] was inactive.
